Three compounds from PubChem BioAssay (EPA / NIEHS) can be followed below.

Each structure is given as a SMILES string. Calls of active or inactive are those of the source. How the source made its calls: active means hit-call score of the fitted dose curve at least 0.9, where 1 is the maximum; inactive means score below 0.9.

What all share (conditions): mRNA level, 48 h; actives raise or lower the signal
Read-out in one experiment: MYC, MYC (gene 4609)
The experiment can be described thus: LTEA_HepaRG_MYC: Life Technologies and Expression Analysis (LTEA) Assay for MYC using HepaRG (AID 2283518). In outline: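 qRT-PCR read-out of MYC transcript (Fluidigm TaqMan, housekeeping-normalized) after 48 h chemical exposure of HepaRG cells; eight concentrations, top 100 uM, half-log steps. Bidirectional curve fitting against 0.5% DMSO vehicle baseline.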

Read-out in experiment [1]: matrix metalloproteinase-3 (MMP3), MMP3 (gene 4314)
The experiment is described as follows: LTEA_HepaRG_MMP3: Life Technologies and Expression Analysis (LTEA) Assay for matrix metalloproteinase-3 (MMP3) using HepaRG (AID 2283519). An outline of the steps:
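Human liver HepaRG cultures received chemicals (top concentration 100 uM, 0.5% DMSO) for 48 h in duplicate. MMP3 mRNA induction or loss was then assessed via TaqMan qRT-PCR with housekeeping-gene normalisation.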

Read-out in experiment [2]: Paternally Expressed 10 (PEG10), PEG10 (gene 23089)
The experiment is described as follows: LTEA_HepaRG_PEG10: Life Technologies and Expression Analysis (LTEA) Assay for Paternally Expressed 10 (PEG10) using HepaRG (AID 2283520). In outline:
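PEG10 transcript measured by Fluidigm qRT-PCR, normalized to three housekeeping genes, in HepaRG cells treated 48 h (highest 100 uM, half-log steps, 0.5% DMSO vehicle). Cells plated 48 h before switching to serum-free induction medium.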

Read-out in experiment [3]: Nuclear factor NF-kappa-B p105 subunit (Homo sapiens) (UniProt P19838)
The experiment is described as follows: LTEA_HepaRG_NFKB1: Life Technologies and Expression Analysis (LTEA) Assay for Nuclear Factor Kappa B Subunit 1 (NFKB1) using HepaRG (AID 2283521).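 Further: differentiated human HepaRG liver cells in serum-free induction medium.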 In outline: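 NFKB1 transcript was measured by TaqMan qRT-PCR on Fluidigm arrays, normalised to three housekeeping genes and fitted in both directions against 0.5% DMSO. HepaRG cells were dosed in duplicate for 48 h in serum-free induction medium, eight half-log steps from 100 uM.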

Read-out in experiment [4]: Protein phosphatase 2A (PPP2R4), PTPA (gene 5524)
The experiment can be described thus: LTEA_HepaRG_PPP2R4: Life Technologies and Expression Analysis (LTEA) Assay for Protein phosphatase 2A (PPP2R4) using HepaRG (AID 2283522). An outline of the steps: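 Expression was quantified by Fluidigm qRT-PCR normalised to three housekeeping genes after 48 h treatment. Human HepaRG cells received an 8-point series from 100 µM downward by half-logs, in duplicate with 0.5% DMSO vehicle and 1 mM phenobarbital as induction control.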

Read-out in experiment [5]: Phosphatase and tensin (PTEN), PTEN (gene 5728)
The experiment is described as follows: LTEA_HepaRG_PTEN: Life Technologies and Expression Analysis (LTEA) Assay for Phosphatase and tensin (PTEN) using HepaRG (AID 2283523). In outline:
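Expression of PTEN is quantified in the human liver line HepaRG following two days of dosing (top concentration 100 uM, half-log dilutions, 0.5% DMSO). Values derive from bidirectional curve fitting relative to DMSO controls.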

Read-out in experiment [6]: solute carrier (SLC22A1), SLC22A1 (gene 6580)
The experiment can be described thus: LTEA_HepaRG_SLC22A1: Life Technologies and Expression Analysis (LTEA) Assay for solute carrier (SLC22A1) using HepaRG (AID 2283524). In outline:
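Transcript induction or suppression of SLC22A1 in human HepaRG cultures is scored after 48 h chemical treatment, with DMSO (0.5%) as baseline for bidirectional fitting. Concentrations span eight half-log points topping at 100 uM.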

Read-out in experiment [7]: Nuclear factor erythroid 2-related factor 2 (Homo sapiens) (UniProt Q16236)
The experiment is described as follows: LTEA_HepaRG_NFE2L2: Life Technologies and Expression Analysis (LTEA) Assay for Nuclear factor erythroid 2-related factor 2 (NFE2L2) Transcription Factor using HepaRG (AID 2283527). An outline of the steps:
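Human liver HepaRG line treated in duplicate for 48 h with an eight-point series topping at 100 uM. Gene expression of NFE2L2 by qRT-PCR, bidirectionally fitted against the vehicle control.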

Read-out in experiment [8]: succinate dehydrogenase complex iron sulfur subunit B (SDHB), SDHB (gene 6390)
The experiment can be described thus: LTEA_HepaRG_SDHB: Life Technologies and Expression Analysis (LTEA) Assay for succinate dehydrogenase complex iron sulfur subunit B (SDHB) using HepaRG (AID 2283528). An outline of the steps:
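SDHB transcript level read by TaqMan qRT-PCR, housekeeping-normalised (ACTB, GAPDH, POLR2A), after 48 h chemical treatment of plated HepaRG cells; eight concentrations top 100 uM, half-log steps, 0.5% DMSO, duplicates; fitted both directions against DMSO.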

Read-out in experiment [9]: Signal transducer and activator of transcription 3 (Homo sapiens) (UniProt P40763)
The experiment is described as follows: LTEA_HepaRG_STAT3: Life Technologies and Expression Analysis (LTEA) Assay for Signal transducer and activator of transcription (STAT3) using HepaRG (AID 2283529). In outline:
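In this transcriptional endpoint, HepaRG cultures receive test chemicals at up to 100 uM for 48 h, tested in duplicate. STAT3 mRNA is normalized to ACTB, GAPDH and POLR2A.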

Read-out in experiment [10]: solute carrier (SLCO1B1), SLCO1B1 (gene 10599)
The experiment can be described thus: LTEA_HepaRG_SLCO1B1: Life Technologies and Expression Analysis (LTEA) Assay for solute carrier (SLCO1B1) using HepaRG (AID 2283530). An outline of the steps: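 SLCO1B1 transcript read by qRT-PCR (Fluidigm arrays), normalized to three housekeeping genes, after 48 h chemical exposure of HepaRG cells; bidirectional concentration-response fitting versus 0.5% DMSO baseline. Eight-point half-log series, maximum 100 uM.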

Read-out in experiment [11]: Transforming Growth Factor (TGFA), TGFA (gene 7039)
The experiment can be described thus: LTEA_HepaRG_TGFA: Life Technologies and Expression Analysis (LTEA) Assay for Transforming Growth Factor (TGFA) using HepaRG (AID 2283532). In outline:
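Gene expression of TGFA was quantified by qRT-PCR after human HepaRG cells were treated for 48 h with test chemicals (eight concentrations, highest 100 uM, 0.5% DMSO). Activity in either direction was fitted relative to DMSO.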

Read-out in experiment [12]: Transforming Growth Factor (TGFB1), TGFB1 (gene 7040)
The experiment can be described thus: LTEA_HepaRG_TGFB1: Life Technologies and Expression Analysis (LTEA) Assay for Transforming Growth Factor (TGFB1) Transporter using HepaRG (AID 2283533). In outline:
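qRT-PCR readout of TGFB1 transcript in HepaRG lysates, normalized to three housekeeping genes; gain or loss of signal fitted relative to 0.5% DMSO vehicle. Exposure: 48 h, 8-point curve from 100 uM, duplicate wells.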

Read-out in a further experiment: TIMP1, TIMP1 (gene 7076)
The experiment can be described thus: LTEA_HepaRG_TIMP1: Life Technologies and Expression Analysis (LTEA) Assay for TIMP1 using HepaRG (AID 2283534).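 Further: TaqMan qRT-PCR signal normalized to ACTB GAPDH and POLR2A housekeeping genes.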 In outline:
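HepaRG, 48 h exposure, 8-pt half-log series from 100 uM in 0.5% DMSO, duplicates; TIMP1 transcript by Fluidigm qRT-PCR, housekeeping-normalized; bidirectional curve fit vs DMSO baseline.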

Read-out in experiment [13]: Tumor necrosis factor receptor 1 (TNFRSF1A), TNFRSF1A (gene 7132)
The experiment is described as follows: LTEA_HepaRG_TNFRSF1A: Life Technologies and Expression Analysis (LTEA) Assay for Tumor necrosis factor receptor 1 (TNFRSF1A) using HepaRG (AID 2283535). In outline:
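HepaRG, 48 h plating then 48 h chemical exposure, serum-free induction media; 8-pt CRC from 100 uM, half-log, 0.5% DMSO vehicle, duplicates. Readout: TaqMan qRT-PCR (Fluidigm), housekeeping-gene normalized; bidirectional fit vs DMSO.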

Read-out in experiment [14]: Thyroid Hormone Responsive (THRSP), THRSP (gene 7069)
The experiment can be described thus: LTEA_HepaRG_THRSP: Life Technologies and Expression Analysis (LTEA) Assay for Thyroid Hormone Responsive (THRSP) using HepaRG (AID 2283536). An outline of the steps:
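Cell model: human HepaRG, approx. 100,000 cells/well, 0.5% DMSO vehicle. Exposure lasts 48 h; phenobarbital 1 mM serves as induction positive control. Gene expression is measured by qRT-PCR against three endogenous control genes.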

Read-out in experiment [15]: UDP glucuronosyltransferase (UGT1A1), UGT1A1 (gene 54658)
The experiment can be described thus: LTEA_HepaRG_UGT1A1: Life Technologies and Expression Analysis (LTEA) Assay for UDP glucuronosyltransferase (UGT1A1) using HepaRG (AID 2283538). In outline:
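UGT1A1 transcript level, measured by qRT-PCR with three housekeeping genes for normalization, after 48 h treatment of human HepaRG cells (0.5% DMSO, duplicates, up to 100 uM, half-log steps, 8 points). Curves fit both directions against DMSO baseline.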

Read-out in experiment [16]: Pyruvate Dehydrogenase Kinase 4 (PDK4), PDK4 (gene 5166)
The experiment is described as follows: LTEA_HepaRG_PDK4: Life Technologies and Expression Analysis (LTEA) Assay for Pyruvate Dehydrogenase Kinase 4 (PDK4) using HepaRG (AID 2283525). An outline of the steps: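 Eight-point, half-log concentration series (max 100 uM, 0.5% DMSO) applied to differentiated HepaRG cells for 48 h in duplicate. Endpoint: PDK4 mRNA induction or repression by qRT-PCR against DMSO baseline.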

Read-out in experiment [17]: NAD(P)H dehydrogenase [quinone] 1 (NQO1), NQO1 (gene 1728)
The experiment can be described thus: LTEA_HepaRG_NQO1: Life Technologies and Expression Analysis (LTEA) Assay for NAD(P)H dehydrogenase [quinone] 1 (NQO1) using HepaRG (AID 2283526). An outline of the steps:
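NQO1 transcript induction or loss measured by TaqMan qRT-PCR, referenced to three housekeeping genes and fitted bidirectionally against 0.5% DMSO. HepaRG cultures exposed 48 h, duplicate, eight-point half-log series, top 100 uM.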

Sequence of Nuclear factor erythroid 2-related factor 2 (Homo sapiens) (Q16236 whole entry, looked up): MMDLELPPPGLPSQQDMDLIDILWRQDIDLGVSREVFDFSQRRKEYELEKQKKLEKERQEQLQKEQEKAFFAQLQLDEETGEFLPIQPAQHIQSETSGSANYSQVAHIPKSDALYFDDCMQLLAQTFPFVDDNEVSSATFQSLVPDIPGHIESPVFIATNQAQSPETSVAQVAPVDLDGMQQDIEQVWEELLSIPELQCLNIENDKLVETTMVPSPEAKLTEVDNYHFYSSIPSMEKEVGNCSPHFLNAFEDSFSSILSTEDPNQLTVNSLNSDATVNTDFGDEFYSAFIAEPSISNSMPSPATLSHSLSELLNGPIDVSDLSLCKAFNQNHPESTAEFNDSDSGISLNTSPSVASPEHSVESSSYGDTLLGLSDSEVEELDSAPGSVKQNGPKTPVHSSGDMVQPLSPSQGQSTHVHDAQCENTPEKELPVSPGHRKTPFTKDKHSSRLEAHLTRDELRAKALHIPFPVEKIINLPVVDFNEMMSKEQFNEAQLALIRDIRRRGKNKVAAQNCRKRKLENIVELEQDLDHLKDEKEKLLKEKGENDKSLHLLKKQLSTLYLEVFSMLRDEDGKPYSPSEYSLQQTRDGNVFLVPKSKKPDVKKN
Sequence of Signal transducer and activator of transcription 3 (Homo sapiens) (P40763 whole entry, looked up): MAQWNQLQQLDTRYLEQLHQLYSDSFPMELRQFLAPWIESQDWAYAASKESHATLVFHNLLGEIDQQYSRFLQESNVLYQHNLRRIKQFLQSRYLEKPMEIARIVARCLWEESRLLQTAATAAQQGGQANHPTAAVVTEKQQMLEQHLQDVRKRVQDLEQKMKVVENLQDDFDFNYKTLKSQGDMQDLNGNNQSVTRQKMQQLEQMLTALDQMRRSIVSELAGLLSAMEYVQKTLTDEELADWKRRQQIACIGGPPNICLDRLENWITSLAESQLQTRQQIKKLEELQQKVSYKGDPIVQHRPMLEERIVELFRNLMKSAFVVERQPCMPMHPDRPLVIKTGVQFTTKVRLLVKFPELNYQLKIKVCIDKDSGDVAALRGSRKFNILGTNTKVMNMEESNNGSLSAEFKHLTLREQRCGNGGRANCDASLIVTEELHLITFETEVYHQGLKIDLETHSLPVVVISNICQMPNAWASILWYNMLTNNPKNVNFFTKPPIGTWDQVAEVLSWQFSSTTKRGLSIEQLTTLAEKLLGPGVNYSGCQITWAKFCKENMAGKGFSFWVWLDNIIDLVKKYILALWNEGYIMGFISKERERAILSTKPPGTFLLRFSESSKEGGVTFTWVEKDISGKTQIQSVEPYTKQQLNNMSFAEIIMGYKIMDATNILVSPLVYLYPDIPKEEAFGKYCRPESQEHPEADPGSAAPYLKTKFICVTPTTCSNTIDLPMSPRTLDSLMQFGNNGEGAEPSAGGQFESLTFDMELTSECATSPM
Sequence of Nuclear factor NF-kappa-B p105 subunit (Homo sapiens) (P19838 whole entry, looked up): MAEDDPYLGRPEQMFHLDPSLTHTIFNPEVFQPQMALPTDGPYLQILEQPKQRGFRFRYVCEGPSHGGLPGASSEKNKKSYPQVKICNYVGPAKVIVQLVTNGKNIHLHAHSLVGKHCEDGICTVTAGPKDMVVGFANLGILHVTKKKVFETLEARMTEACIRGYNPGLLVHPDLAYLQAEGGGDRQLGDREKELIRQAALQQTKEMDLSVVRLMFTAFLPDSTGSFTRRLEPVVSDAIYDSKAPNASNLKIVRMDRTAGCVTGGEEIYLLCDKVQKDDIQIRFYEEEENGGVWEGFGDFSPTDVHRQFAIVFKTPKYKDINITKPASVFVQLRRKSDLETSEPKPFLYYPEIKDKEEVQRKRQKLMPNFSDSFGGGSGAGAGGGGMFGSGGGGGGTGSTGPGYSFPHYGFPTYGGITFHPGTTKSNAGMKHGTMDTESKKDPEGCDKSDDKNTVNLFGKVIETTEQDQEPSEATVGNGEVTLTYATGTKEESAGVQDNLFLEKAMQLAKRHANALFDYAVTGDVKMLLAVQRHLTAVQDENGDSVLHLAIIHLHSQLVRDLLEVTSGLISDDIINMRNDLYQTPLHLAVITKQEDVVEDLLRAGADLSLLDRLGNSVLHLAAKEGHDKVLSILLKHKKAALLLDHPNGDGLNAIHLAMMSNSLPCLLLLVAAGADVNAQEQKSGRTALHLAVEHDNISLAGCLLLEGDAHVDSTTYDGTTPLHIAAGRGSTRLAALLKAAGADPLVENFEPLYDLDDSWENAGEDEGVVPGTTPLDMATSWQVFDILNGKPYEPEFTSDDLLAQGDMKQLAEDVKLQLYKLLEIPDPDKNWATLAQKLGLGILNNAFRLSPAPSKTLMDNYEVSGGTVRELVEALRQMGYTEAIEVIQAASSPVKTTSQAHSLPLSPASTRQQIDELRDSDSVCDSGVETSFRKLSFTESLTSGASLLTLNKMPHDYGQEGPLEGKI

Consider `NC(=O)NN=Cc1ccc([N+](=O)[O-])o1`, for which the AC50 – broadly, the concentration giving half of the maximal activity seen – with MYC, MYC (gene 4609) was 151 nM (active); in experiment [1], 256 nM (active); in [11], 196 nM (active). The compound was classed as inactive in experiment [2], in [3], in experiment [4], in [5], in [6] and in experiment [7]. Moreover, the outcome in experiment [8] was “inactive”; in [9], “inactive”; in experiment [10], “inactive”; in experiment [12], “inactive”; with TIMP1, TIMP1 (gene 7076), “inactive”; in [13] it was “inactive”. Further, the call in [14] and in experiment [15] was inactive.
Consider `CC1(C)C(=O)N(Cl)C(=O)N1Cl`, for which the outcome was “inactive” in the experiment with MYC, MYC (gene 4609); “inactive” in [1]; “inactive” in [2]; “inactive” in experiment [4]; “inactive” in [5]; “inactive” in experiment [6]. The compound was classed as inactive in experiment [16], in [17], in experiment [7], in experiment [8], in experiment [9] and in experiment [10]. Moreover, the outcome in experiment [11] is “inactive”; in experiment [12], “inactive”; with TIMP1, TIMP1 (gene 7076), “inactive”; in experiment [13] it was “inactive”; in experiment [14] it was “inactive”.
As to `COS(C)(=O)=O`, the outcome was “inactive” in the experiment with MYC, MYC (gene 4609); “inactive” in experiment [1]; “inactive” in experiment [2]; “inactive” in [3]; “inactive” in [4]; “inactive” in experiment [5]. The compound was classed as inactive in experiment [6], in experiment [7], in [8], in experiment [9], in experiment [10] and in experiment [11]. Besides, the outcome in [12] was “inactive”; with TIMP1, TIMP1 (gene 7076), “inactive”; in [13] it was “inactive”; in [14], “inactive”.
